Results taken from PubChem BioAssay AID488969 (Vanderbilt High Throughput Screening Facility, 2010).
The full ranking holds about 110,000 compounds; the median of “z-score” is about -0.1, and the highest 2% start at about 2. The list comes from a sample in which the highest values are over-represented; it also holds similar structures and randomly drawn compounds. Activity calls are given as the source filed them.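 Rule for the calls: active = z-score in the third read window above 3 or below -3; inactive = the rest.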

These compounds were tested against Metabotropic glutamate receptor 8 (Rattus norvegicus) (UniProt P70579) (assay: mGluR8 Gi/Go-coupled signaling modulation – cell-based, rat, thallium flux, HTS, primary screen (AID 488969)). Conditions: HEK293 rat mGluR8, GIRK (G protein-gated inwardly rectifying potassium channel) thallium flux, FluoZin2; at 10 µM; stronger effect = higher value; submaximal glutamate (EC20) added with thallium.
Sequence of Metabotropic glutamate receptor 8 (Rattus norvegicus) (P70579 whole entry, looked up): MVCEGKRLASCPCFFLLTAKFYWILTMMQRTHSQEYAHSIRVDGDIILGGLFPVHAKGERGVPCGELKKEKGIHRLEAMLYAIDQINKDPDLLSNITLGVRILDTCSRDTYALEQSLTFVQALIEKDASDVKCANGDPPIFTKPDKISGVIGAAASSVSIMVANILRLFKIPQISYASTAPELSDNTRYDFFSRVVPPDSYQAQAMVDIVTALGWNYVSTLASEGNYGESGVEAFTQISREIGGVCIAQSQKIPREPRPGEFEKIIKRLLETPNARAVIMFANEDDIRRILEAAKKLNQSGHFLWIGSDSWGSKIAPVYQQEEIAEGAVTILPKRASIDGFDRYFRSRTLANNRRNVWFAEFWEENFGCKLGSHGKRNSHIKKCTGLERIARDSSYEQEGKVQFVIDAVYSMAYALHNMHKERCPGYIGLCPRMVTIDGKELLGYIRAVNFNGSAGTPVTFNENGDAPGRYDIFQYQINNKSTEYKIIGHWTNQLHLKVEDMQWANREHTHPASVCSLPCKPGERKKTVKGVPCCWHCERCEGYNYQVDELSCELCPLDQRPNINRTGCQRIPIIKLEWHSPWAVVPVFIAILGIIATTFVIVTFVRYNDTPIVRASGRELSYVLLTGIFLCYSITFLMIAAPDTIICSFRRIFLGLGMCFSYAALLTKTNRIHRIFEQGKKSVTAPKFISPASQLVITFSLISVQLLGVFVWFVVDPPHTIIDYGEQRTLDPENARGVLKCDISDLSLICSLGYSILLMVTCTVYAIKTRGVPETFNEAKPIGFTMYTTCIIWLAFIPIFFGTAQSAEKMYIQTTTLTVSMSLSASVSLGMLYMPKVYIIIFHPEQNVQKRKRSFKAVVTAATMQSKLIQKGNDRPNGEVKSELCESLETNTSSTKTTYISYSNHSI

Row | SMILES | z-score
1 | O=C(NC(=S)Nc1nc2c(s1)CCCC2)c1ccc(C(=O)c2ccccc2)cc1 | 2.41
2 | Cc1cccc(C(C)C)c1NC(=O)c1ccc(CN(c2ccccc2)S(=O)(=O)c2ccccc2)cc1 | -0.0858
3 | CCCCn1c(NC(=S)Nc2ccccc2)nc2ccccc21 | 2.55
4 | C=CCn1c(=S)[nH]c2ccccc2c1=O | 13.6 (active)
5 | CC(=NC1CC1)c1c(-c2ccccc2)[nH]n(-c2nc3ccccc3s2)c1=O | -0.25
6 | O=C(/C=C/c1ccccc1)NC(NC(=S)Nc1cc(Cl)ccc1Cl)C(Cl)(Cl)Cl (centres undefined) | 5.83 (active)
7 | O=C(NNS(=O)(=O)c1ccccc1)C1CCN(S(=O)(=O)c2ccc(Cl)cc2)CC1 | -0.131
8 | O=C1c2ccccc2OC2(C=Cc3ccccc3O2)N1Cc1ccccc1 (centres undefined) | 0.198
9 | COc1cc(OC)cc(C(=O)NC(=S)Nc2ccc3c4c(cccc24)CC3)c1 | 0.967
10 | Cn1c(-c2ccc(-c3ccccc3)cc2)c[nH]c1=S | 4.21 (active)
11 | Cc1cc(OCC(=O)NCC(C)C)cc(C)c1Br | -0.137
12 | CC(C)c1ccc2[nH]c(O)c(N=NC(=S)NCCc3ccccc3)c2c1 | 0.396
13 | CCOC(=O)C1C(=O)Nc2nc3ccccc3n2C1C(C)C (centres undefined) | -0.438
14 | COCCC(=O)NC12CC3CC(CC(C3)C1)C2 | -0.301
15 | CCCCc1c(O)nc2sccn2c1=O | -0.251
16 | Cc1cc(NS(=O)(=O)c2ccc(NC(=O)c3cc(-c4ccccc4Cl)nc4ccccc34)cc2)no1 | -1.51
17 | Cc1nc2ccc(S(=O)(=O)NC(C(=O)NCc3ccc4c(c3)OCO4)C(C)C)cc2s1 (centres undefined) | -0.0773
18 | COc1ccc(-c2noc(-c3ccccc3Cl)n2)cc1OC | -0.738
19 | CCNC(=O)NC(=O)C(C)OC(=O)c1cccnc1SC (centres undefined) | -0.0754
20 | CN(C)CCNC(=O)C1CCCNC1=O (centres undefined) | 0.0264
21 | C=CCn1c(SCCOC)nc2c1c(=O)[nH]c(=O)n2C | -0.444
22 | Cc1cccc(OCC(O)CN2C(C)(C)CC(O)CC2(C)C)c1 (centres undefined) | 9.44 (active)
23 | CCN1C(=O)C2C(C1=O)N1C(c3ccccc3)C3C(=O)N(CC)C(=O)C3N1C2c1ccccc1 (centres undefined) | 0.0538

Row | SMILES | z-score
24 | COC(=O)Nc1sc2c(c1C(=O)N1CCOCC1)CCC(C)C2 (centres undefined) | 0.0522
25 | Cn1c(SCc2nnc(-c3ccc(F)cc3)o2)nnc1C1COc2ccccc2O1 (centres undefined) | -0.382
26 | CCOC(=O)C(CC)Sc1nnc2c3cc(C)ccc3n(C)c2n1 (centres undefined) | -0.798
27 | COc1ccc(OC)c(/C=N/NC(=O)CN2CCSCC2)c1 | 0.045
28 | C=CCn1c(=S)[nH]c2nc3c(cc2c1=O)CCCC3 | 4.15 (active)
29 | COc1cc(CNCCc2c[nH]c3ccccc23)ccc1OCc1ccccc1F | 0.911
30 | Cc1nnc(NC(=O)c2ccc(S(=O)(=O)N3CCCCCC3)cc2)o1 | -0.304
31 | Cc1ccc(Cl)cc1NC1=C/C(=N\S(=O)(=O)c2cccs2)c2ccccc2C1=O | -0.209
32 | Cc1ccccc1Cn1cc(NC(=O)c2nc3ncccn3n2)cn1 | 2.77
33 | COc1cccc(-c2nnc(-c3ccc(C(F)(F)F)cc3)o2)c1 | -0.245
34 | Cc1ccc(OCCCNC2CCCC2)cc1 | -0.0441
35 | Cc1ccccc1-n1c(SCc2csc(Nc3ccccc3)n2)nnc1-c1cccnc1 | -0.897
36 | CCOc1ccc(-n2c(Cc3cc(=O)[nH]c(=O)[nH]3)nnc2SC(C)C(=O)OC)cc1 (centres undefined) | 12.7 (active)
37 | O=C1C2CCCCC2C(=O)N1c1cccc(OS(=O)(=O)c2ccccc2)c1 (centres undefined) | -0.275
38 | CC(C)(C)SCCNC(=O)c1ccc(NS(C)(=O)=O)cc1 | -0.0865
39 | O=C(NNC(=S)NC(=O)c1cccs1)c1ccc(NC(=O)c2ccccc2)cc1 | -0.0903
40 | CC1(C)CC(=O)c2c(noc2-c2ccccc2)C1 | 3.63 (active)
41 | Cc1cccc(NC(=S)NNC(=O)c2csc3c2CCCC3)c1 | 14 (active)
42 | CCN(CC)CCn1c(SCC(=O)NCc2ccco2)nc2c(sc3ccccc32)c1=O | -0.759
43 | CCOC(=O)N1CCN(c2cc(=O)n(-c3ccc(OCC)cc3)c(=O)[nH]2)CC1 | -0.000123
44 | Cc1ccc(S(=O)(=O)NCCCCC(NC(=O)OC(C)(C)C)C(=O)O)cc1 (centres undefined) (tested in a mixture with another compound) | -0.148
45 | CC(=O)/C=C(\C)Nc1ccc(-c2cnc(-c3ccccc3)o2)cc1 | 0.0863
46 | O=C(NC1CCCCC1)C(c1ccccc1)N(Cc1ccc2c(c1)OCO2)C(=O)c1cnsn1 (centres undefined) | 2.16

Row | SMILES | z-score
47 | Cc1ccc([N+](=O)[O-])cc1NC(=S)NC(=O)c1cccs1 | 2.46
48 | c1nc(NCC2CCCO2)c2[nH]cnc2n1 (centres undefined) | 0.26
49 | CCc1cc(C(=O)NNC(=S)Nc2cccc(C)c2)cs1 | 7.17 (active)
50 | N/C(=N\c1nc2c(c(=O)[nH]1)CCC2)Nc1ccccc1 | 0.214
51 | Nc1cc(N)nc(SCC(=O)Nc2ccccc2)n1 | -0.306
52 | O=C(c1ccccc1)N1CCc2ccccc21 | 0.518
53 | S=c1[nH]nc(Cc2sc(-c3ccccc3)nc2-c2ccccc2)o1 | 0.186
54 | O=C(Nc1cccc(Oc2ccc3c(c2)C(=O)NC3=O)c1)c1cccs1 | 0.83
55 | CCOC(=O)C1CCC(CNCc2ccc(Cl)cc2)CC1 (centres undefined) | -1.85
56 | CCCc1nc2oc3c(NCCN(C)C)ncnc3c2c2c1CCCC2 | 0.466
57 | COc1cccc2cc(C(=O)n3ccc(C)n3)c(=O)oc12 | -1.33
58 | COCCCn1c(SCC(=O)N2CCc3ccccc32)nnc1-c1ccco1 | -0.129
59 | O=C(NC1CCCCC1)C(c1ccccc1)N(Cc1ccco1)C(=O)Cn1cnc2ccccc21 (centres undefined) | -1.29
60 | CCN=c1scc(-c2ccco2)n1/N=C/c1ccc(OC)c(O)c1 | 0.709
61 | Cc1nccn1CCc1nc(N)nc(N)n1 | 7.57 (active)
62 | O=C(CCN1C(=O)COc2ccccc21)N1CCN(c2ccccn2)CC1 | 0.258
63 | COC(=O)c1ccc(C(=O)OC)c(NC(=O)CSc2ccccn2)c1 | -0.644
64 | CCC(C)(C)NC(=O)CN(Cc1cccs1)C(=O)CNS(=O)(=O)c1ccc(C)cc1 | 0.191
65 | COc1cccc(C2OC(=O)c3ccccc3N2C(C)=O)c1OC(C)=O (centres undefined) | 0.116
66 | O=[N+]([O-])c1ccc(Cl)c(/C=N/NC(=S)Nc2ccccc2)c1 | 1.33
67 | COc1cc(C(=O)OCCN2CCCCC2)ccc1O | 0.0129
68 | Cc1ccccc1N=Nc1c(C)[nH]n(C(N)=S)c1=O | 2.97
69 | CCN(CC)c1ccc(NC(=O)/C=C\c2ccccc2Cl)cc1 | -0.341

Row | SMILES | z-score
70 | CC(C)(C)c1ccc(OCc2ccc(C(=O)N/N=C3\CC4CC=CC34)cc2)cc1 (centres undefined) | -0.0236
71 | CCN(CC)c1ncnc2c1cnn2C | -0.228
72 | O=C1Nc2ccccc2S/C1=C/Nc1cccc(Cl)c1 | -0.29
73 | CCCn1nnnc1NC(=O)c1cc(Cl)ccc1Cl | 0.462
74 | COc1ccc(C(=O)Nc2ccc(Cl)c(Cl)c2)c(OC)n1 | -0.192
75 | COc1cc(OC)c(C2C(C(=O)N3CCOCC3)=C(C)NC3=C2C(=O)CC(C)(C)C3)cc1OC (centres undefined) | -0.103
76 | CCOC(=O)c1ccc(NC(=O)Cn2nnc(-c3ccccc3F)n2)cc1 | -0.121
77 | N/C(Cc1cccs1)=N\OC(=O)COc1ccccc1 | -1.06
78 | CCC(C)n1c(SCC(=O)NC(=O)Nc2ccc3c(c2)OCCO3)nc2ccccc2c1=O (centres undefined) | 4.47 (active)
79 | CN(C)S(=O)(=O)c1ccc(C(=O)Nc2ccccc2OC(F)(F)C(F)F)cc1 | -0.525
80 | COc1cccc(/C(O)=C2/C(=O)C(=O)N(Cc3ccco3)C2c2ccncc2)c1 (centres undefined) | -0.192
81 | O=C(CSc1nc(-c2ccco2)cc(C(F)(F)F)n1)N1CCN(c2ccc(Cl)cc2)CC1 | -0.455
82 | COc1ccc(Cc2nnc(SCc3c(C)noc3C)n2C2CCCCC2)cc1OC | 0.045
83 | CCOc1ccc2oc(-c3ccccc3)c(C(=O)N3CCN(CCO)CC3)c2c1 | -0.457
84 | O=C(NCCc1ccncc1)Nc1ccccc1 | 0.141
85 | COc1ccc(C(=O)NC(=S)Nc2ccccc2N2CCCCC2)cc1[N+](=O)[O-] | 0.366
86 | CO/N=C/c1ccc(Sc2ccc(C)cc2)c([N+](=O)[O-])c1 | -0.349
87 | CN1CCN(CCC(=O)Nc2ccc3c(c2)OCO3)CC1 | 0.213
88 | COC(=O)c1[nH]c2ccc(F)cc2c1NC(=O)CCN1CC(C)OC(C)C1 (centres undefined) | -0.0436
89 | NC(=O)/C=C\c1cn(-c2ccccc2)nc1-c1ccc2c(c1)OCCO2 | 2.14
90 | CCOC(=O)CSc1nnc(Cc2ccccc2)n1-c1cccc(Cl)c1 | -0.436
91 | COc1ccccc1C(=O)Nc1ccc(Oc2ncnc3sc(-c4ccccc4)cc23)cc1 | -0.975
92 | O=C(COC(=O)c1ccc2c(=O)n3c(nc2c1)CCC3)Nc1ccccc1F | -0.441

Row | SMILES | z-score
93 | CCCSc1nc2sc3c(c2c(=O)[nH]1)CCN(Cc1ccccc1)C3 | 3.04 (active)
94 | CCN(CC)CCNC(=O)c1ccc2c(=O)n(C3CCCC3)c(=S)[nH]c2c1 | 0.125
95 | Cc1cccc(-c2nc(=S)c3c(n2Cc2ccco2)CCCC3)c1 | 0.581
96 | S=c1[nH]nc(-c2ccncc2)n1/N=C/c1ccccc1 | -0.00784
97 | CCN(CC)CCn1c(=S)[nH]c2cc(Cl)ccc2c1=O | 1.41
98 | CN(C)c1ccnc(NCc2ccccc2)c1C#N | -0.278
99 | CC1CN=C2C(C(=O)Nc3ccccc3)=C(O)CC(c3ccccc3)N21 (centres undefined) | 2.31
100 | COc1ccc(-c2nnc(NC(=O)C(C)C)o2)cc1 | 2.14
101 | CSc1ccccc1NC(=O)COc1ccccc1Cl | -1.54
102 | COC(=O)c1[nH]c2ccc(F)cc2c1NC(=O)CCN1CCN(Cc2ccc3c(c2)OCO3)CC1 | -0.752
103 | C/C(=N\NC(=O)COc1ccc(C(C)(C)C)cc1)c1ccc(-n2ccnc2)cc1 | 0.123
104 | Cn1cccc1Cc1nnc(SCC(=O)NC2CCCC2)n1-c1ccc(F)cc1 | 2.33
105 | Cc1ccc(-n2nc3c(Cl)nnc(C)c3c2C)cc1 | 0.701
106 | O=C(COc1ccccc1)Nc1nnc(-c2ccc3c(c2)CCCC3)o1 | 1.27
107 | COc1ccc(OC)c(-c2cc(C(F)(F)F)c3c(n2)sc2c(O)cc(=O)[nH]c23)c1 | -0.747
108 | COc1ccc(Cn2c(O)c(C=Nc3ccc(OC)cc3)c3ccccc3c2=O)cc1 | -0.178
109 | Cc1cc(C)c(NC(=O)c2ccccc2N(C)S(C)(=O)=O)c(C)c1 | 0.0701
110 | Cn1cc(CCC(=O)NCc2ccc3c(c2)OCO3)c2ccccc21 | 3.75 (active)
111 | Cc1cc(NC(c2cccnc2)c2ccc3cccnc3c2O)no1 (centres undefined) | -0.344
112 | O=C1c2ccccc2NC(c2cccc(Cl)c2)N1N=C1CCCCCC1 (centres undefined) | -0.359
113 | Cc1cc(C(=O)N/N=C/c2ccc(-c3ccccc3Cl)o2)n[nH]1 | -0.496
114 | CC(NS(=O)(=O)c1ccc(CCC(=O)N2CCN(C)CC2)cc1)c1ccccc1 (centres undefined) | -0.349
